SMN2 splice enh: enhancers of SMN2 splice variant expression; HEK293 SMN2-luciferase splicing reporter, luminescence, 30-36 h; Potency, µM (top dose mostly 46.1 µM), hits mostly activators; actives 2.8% (n = 210,000); AID 1458; note: nearly all actives have a fitted effect of over 55% in size
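HEK293 cells carry an SMN2 minigene-luciferase reporter in which exon 7 inclusion puts luciferase in frame. Cells were seeded at 2000 cells/well, attached for 10-12 hours, then exposed to compounds for 30-36 hours at 37C before ONE-Glo luminescence.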
Rab9 promoter act: activators of Rab9 promoter; Huh7 Rab9 promoter-luciferase reporter, luminescence, 24 h; Potency, µM (series often up to 9.22 µM), usual class: activators; actives 2.8% (n = 320,000); AID 485297; note: nearly all actives have a fitted effect of over 60% in size
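Quantitative HTS format; Huh7 Rab9-luciferase reporter cells (1500/well) receive compound 2 h post-plating, incubate 24 h at 37 °C, then get luciferase reagent for 10 min before luminescence reading.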
p53 reactivator: mutant p53 re-activation in reporter cells | Potency, µM (highest dose often 92.2 µM), usual class: activators | actives 0.063% (n = 320,000) | H1299 p53-A138V BP100-luciferase reporter, luminescence, 24 h; note: nearly all actives have a fitted effect of over 45% in size
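p53-null H1299 cells stably carrying temperature-sensitive p53-A138V and a BP100-luciferase reporter were pinned with compounds (4-point, 1:5 series) and held 24 hrs at 37 deg C. Luminescence was read 10 min after detection reagent.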
NPC1 promoter act: activators of NPC1 promoter; actives 2.4% (n = 320,000); Huh7 NPC1 promoter luciferase reporter, 24 h; AID 485313; Potency, µM (series often up to 9.22 µM), actives largely listed as activators; note: nearly all actives have a fitted effect of over 60% in size
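In 1536-well qHTS, Huh7 cells harboring an NPC1 promoter–luciferase construct received compound for 24 h; activation was quantified by luminescence following luciferase reagent addition.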
ELG1 genotoxic: genotoxicity induction in ELG1-luciferase HEK293T cells; HEK293T ELG1-luciferase reporter, luminescence, 16 h; Potency, µM (series often up to 46 µM), most hits filed as activators; actives 1.3% (n = 330,000); AID 504466; note: nearly all actives have a fitted effect of over 60% in size
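After overnight (16 hr) compound treatment at 37 °C, ELG1-luciferase HEK293T cells were lysed with ONE-Glo; luminescence quantified 30 min later at room temperature.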
FLuc counter: inhibits or activates purified firefly luciferase, miR-21 counter-screen. actives 6.9% (n = 360,000). purified FLuc, Km substrates, luminescence inhibition. Potency, µM (top dose mostly 57.5 µM), usual class: inhibitors; note: nearly all actives have a fitted effect of over 55% in size
Target sequence (P08659 whole entry, looked up): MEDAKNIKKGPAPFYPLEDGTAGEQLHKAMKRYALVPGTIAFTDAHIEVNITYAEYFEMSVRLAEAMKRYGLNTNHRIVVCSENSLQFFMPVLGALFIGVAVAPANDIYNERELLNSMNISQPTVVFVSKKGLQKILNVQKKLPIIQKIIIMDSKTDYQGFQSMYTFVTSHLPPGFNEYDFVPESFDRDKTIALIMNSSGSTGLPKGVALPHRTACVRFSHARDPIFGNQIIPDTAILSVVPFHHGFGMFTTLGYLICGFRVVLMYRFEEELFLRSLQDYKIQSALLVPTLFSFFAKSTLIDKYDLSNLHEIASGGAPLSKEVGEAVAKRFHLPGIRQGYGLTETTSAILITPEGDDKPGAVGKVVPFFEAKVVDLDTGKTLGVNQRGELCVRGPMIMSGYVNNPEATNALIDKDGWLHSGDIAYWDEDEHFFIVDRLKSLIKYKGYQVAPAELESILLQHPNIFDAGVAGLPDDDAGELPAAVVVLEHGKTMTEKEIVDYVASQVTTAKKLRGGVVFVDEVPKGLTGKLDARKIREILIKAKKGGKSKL
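Purified P. pyralis luciferase (10nM final) with 10uM D-luciferin and 10uM ATP (Km levels) in 50mM Tris acetate pH 7.5, 10mM Mg acetate, 0.01% Tween-20, 0.05% BSA; qHTS 6-point titration, ~60 µM downward; luminescence read.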
Of the large screens only hits and unclear results are named; the others gave an inactive call. Shown are actives, neighbours in structure and some others; about 7.3% of the full set was active somewhere. Calls come from the whole dose curve; as a rule, active = well fitted curve in the direction sought with a large enough effect; inconclusive = small, poorly fitted or top-dose-only effect, or another doubt; inactive = no such curve, though single readings can be large; an effect the other way counts as inactive or inconclusive.

Cc1ccc(NC(=O)C(=O)NCC2CCCO2)cc1C (stereo unspecified)	SMN2 splice enh 11.2µM, Rab9 promoter act 1.26µM, NPC1 promoter act 2.82µM, ELG1 genotoxic 8.2µM, FLuc counter inconclusive
O=C1C(C2=NC(C(=O)O)C3C(=O)N(c4ccc(Cl)cc4)C(=O)C23)=C(O)c2ccccc21 (stereo unspecified)	FLuc counter 6.7µM
Cc1nc(Oc2ccccc2C)c2oc3ccccc3c2n1	none (no result: SMN2 splice enh, Rab9 promoter act, p53 reactivator, NPC1 promoter act, ELG1 genotoxic)
O=S(=O)(Nc1ccc(N2CCOCC2)cc1)c1ccc(F)cc1F	none
COC(=O)Nc1ccc2c(c1)OCO2	FLuc counter inconclusive
COc1cccc(C2CC(=O)Nc3cc(OC)c(OC)c(OC)c32)c1OC(C)C (stereo unspecified)	SMN2 splice enh 18µM (no result: Rab9 promoter act, p53 reactivator, NPC1 promoter act, ELG1 genotoxic)
CCOC(=O)CNC(=O)O[C@@H]1Cc2cc(OC)ccc2O[C@H]1c1cccc(OC)c1	none (no result: Rab9 promoter act, p53 reactivator, NPC1 promoter act, ELG1 genotoxic, FLuc counter)
Cc1c(C(=O)N(C)C)sc2c1c(=O)n(-c1ccc(Cl)cc1)c(=O)n2CC(=O)C(C)(C)C	none (no result: SMN2 splice enh, Rab9 promoter act, p53 reactivator, NPC1 promoter act, ELG1 genotoxic)
C=CCn1c(NCc2ccc(OC)cc2O)nc2ccccc21	Rab9 promoter act inconclusive, NPC1 promoter act inconclusive, FLuc counter 19µM (no result: SMN2 splice enh)
Cc1ccc(-c2nc3sc(CCNC(=O)c4ccco4)c(C)n3n2)cc1	FLuc counter 13.5µM (no result: SMN2 splice enh, Rab9 promoter act, p53 reactivator, NPC1 promoter act, ELG1 genotoxic)
Cc1nc(NC(=O)c2ccccc2)sc1-c1csc(Nc2cccc(Cl)c2)n1	FLuc counter inconclusive
Cc1ccc(Nc2ncnc3c2nc2n3CCCC2)cc1F	FLuc counter 13.5µM (no result: SMN2 splice enh, Rab9 promoter act, p53 reactivator, NPC1 promoter act, ELG1 genotoxic)
CS(=O)(=O)Nc1cccc(-c2nc(N3CCOCC3)c3ccccc3n2)c1	none (no result: Rab9 promoter act, p53 reactivator, NPC1 promoter act, ELG1 genotoxic, FLuc counter)
CC(C)(C)NC(=O)NC(=O)COC(=O)COc1ccc(Cl)cc1Cl	none
Cc1cccc(/C(N)=N/OC(=O)Cc2cccs2)c1	Rab9 promoter act inconclusive, p53 reactivator inconclusive, NPC1 promoter act inconclusive, ELG1 genotoxic inconclusive, FLuc counter 13µM
CCc1ccc(C(=O)CCC2CCCCC2=O)cc1 (stereo unspecified)	Rab9 promoter act inconclusive, NPC1 promoter act inconclusive, ELG1 genotoxic 18.4µM, FLuc counter 12µM
Cc1c(C(=O)Nc2nnc(C(F)(F)F)s2)oc2ccccc12	Rab9 promoter act inconclusive, NPC1 promoter act inconclusive, FLuc counter 11µM
O=C(COc1ccc(Br)cc1Br)NC(=O)NC1CCCC1	SMN2 splice enh 14.1µM, Rab9 promoter act 3.55µM, NPC1 promoter act 3.55µM, ELG1 genotoxic inconclusive, FLuc counter 9.53µM
C=CCSc1nc2ccccc2c(=O)[nH]1	none
COc1cccc(OC)c1C(=O)NNC(=O)c1cccc(COc2ccc3c(c2)CCC3)c1	SMN2 splice enh 1.41µM, Rab9 promoter act 0.562µM, p53 reactivator inconclusive, NPC1 promoter act 0.447µM, ELG1 genotoxic 0.366µM, FLuc counter 4.78µM
COc1cccc(NC(=O)c2ccccc2F)c1	Rab9 promoter act 3.55µM, NPC1 promoter act 3.98µM, ELG1 genotoxic 4.61µM, FLuc counter 6.01µM (no result: SMN2 splice enh)
Cc1ccc(NC(=O)c2ccc3c(c2)NC(=O)c2ccccc2S3)cc1	none (no result: Rab9 promoter act, p53 reactivator, NPC1 promoter act, ELG1 genotoxic)
Cc1cccc2nc(C(=O)Nc3cccc(C(=O)NC4CC4)c3)cn12	Rab9 promoter act 3.2µM, p53 reactivator inconclusive, NPC1 promoter act inconclusive, FLuc counter 2.4µM (no result: SMN2 splice enh)
CCCC(=O)Nc1sc(C(=O)Nc2cccc(N)c2)c(C)c1C(=O)OC	Rab9 promoter act 0.89µM, NPC1 promoter act 3.2µM, ELG1 genotoxic inconclusive, FLuc counter 13µM (no result: SMN2 splice enh)
Cc1cccc(/C=C/c2ccccc2)n1	SMN2 splice enh inconclusive, Rab9 promoter act 11.2µM, NPC1 promoter act 13µM (no result: p53 reactivator, ELG1 genotoxic, FLuc counter)
CN=C1S/C(=C\c2ccc(O)c(Br)c2)C(=O)N1C	FLuc counter 15.1µM (no result: SMN2 splice enh)
O=c1[nH]cnc2cc(-c3ccc(Br)cc3)sc12	Rab9 promoter act 2.8µM, p53 reactivator inconclusive, NPC1 promoter act 2.5µM, ELG1 genotoxic inconclusive, FLuc counter 7.6µM (no result: SMN2 splice enh)
O=C(Nc1ccc(CSc2ccccc2)cc1)c1ccccc1	none
CCCc1ccc(C(=O)NNc2cccc(C)c2)cc1	ELG1 genotoxic inconclusive, FLuc counter 21µM (no result: SMN2 splice enh)
COc1cccc(NC(=O)CN(C)C(=O)C2=COCCO2)c1	none (no result: SMN2 splice enh)
O/N=C/c1ccccc1OCc1ccc(Cl)cc1	Rab9 promoter act inconclusive, NPC1 promoter act inconclusive, FLuc counter 16.9µM
c1ccc(-c2nc(-c3ccccn3)nc(-c3ccccn3)n2)nc1	none (no result: SMN2 splice enh)
Cc1ccc(/C(N)=N/OC(=O)Cc2cccs2)cc1	Rab9 promoter act inconclusive, p53 reactivator inconclusive, NPC1 promoter act inconclusive, ELG1 genotoxic inconclusive, FLuc counter 9.5µM
Cc1cc(Nc2cccc(C(F)(F)F)c2)nc2ccc(NC(=O)c3cncc(Br)c3)cc12	none (no result: SMN2 splice enh, Rab9 promoter act, p53 reactivator, NPC1 promoter act, ELG1 genotoxic)
COC(=O)c1ccc(C(/C=C/[C@@H](C)C(=O)NCCN2CCCC2)NC(=O)OCc2ccccc2)cc1 (stereo partly specified)	none (no result: Rab9 promoter act, p53 reactivator, NPC1 promoter act, ELG1 genotoxic, FLuc counter)

Assay outcomes (PubChem)
